Measurements from PubChem BioAssay (Tox21).
Results filed as inconclusive are left out. Activity calls are given as the source filed them. Unless noted, calls come from the whole dose curve; as a rule, active = well fitted curve in the direction sought with a large enough effect in the repeat runs; inconclusive = weak or mixed curves; inactive = no such curve, though single readings can be large; an effect the other way counts as inactive or inconclusive.

Experiments:
[1] = qHTS assay to identify aromatase inhibitors - cell viability counter screen (AID 743084);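 note: cells stimulated with testosterone during compound exposure; nearly all actives have a fitted effect of over 55% in size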; note: potency is the fitted concentration of half-maximal effect
[2] = target: Aryl hydrocarbon receptor (Homo sapiens) (UniProt P35869); test: qHTS assay to identify small molecule that activate the aryl hydrocarbon receptor (AhR) signaling pathway (AID 743085); note: nearly all actives have a fitted effect of over 15% in size; note: potency is the fitted concentration of half-maximal effect;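 for activation: HG2L7.5c1 human HepG2 liver cells with stably integrated DRE-driven firefly reporter; series mostly up to about 70 µM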
Aryl hydrocarbon receptor (Homo sapiens), sequence (P35869 whole entry, looked up): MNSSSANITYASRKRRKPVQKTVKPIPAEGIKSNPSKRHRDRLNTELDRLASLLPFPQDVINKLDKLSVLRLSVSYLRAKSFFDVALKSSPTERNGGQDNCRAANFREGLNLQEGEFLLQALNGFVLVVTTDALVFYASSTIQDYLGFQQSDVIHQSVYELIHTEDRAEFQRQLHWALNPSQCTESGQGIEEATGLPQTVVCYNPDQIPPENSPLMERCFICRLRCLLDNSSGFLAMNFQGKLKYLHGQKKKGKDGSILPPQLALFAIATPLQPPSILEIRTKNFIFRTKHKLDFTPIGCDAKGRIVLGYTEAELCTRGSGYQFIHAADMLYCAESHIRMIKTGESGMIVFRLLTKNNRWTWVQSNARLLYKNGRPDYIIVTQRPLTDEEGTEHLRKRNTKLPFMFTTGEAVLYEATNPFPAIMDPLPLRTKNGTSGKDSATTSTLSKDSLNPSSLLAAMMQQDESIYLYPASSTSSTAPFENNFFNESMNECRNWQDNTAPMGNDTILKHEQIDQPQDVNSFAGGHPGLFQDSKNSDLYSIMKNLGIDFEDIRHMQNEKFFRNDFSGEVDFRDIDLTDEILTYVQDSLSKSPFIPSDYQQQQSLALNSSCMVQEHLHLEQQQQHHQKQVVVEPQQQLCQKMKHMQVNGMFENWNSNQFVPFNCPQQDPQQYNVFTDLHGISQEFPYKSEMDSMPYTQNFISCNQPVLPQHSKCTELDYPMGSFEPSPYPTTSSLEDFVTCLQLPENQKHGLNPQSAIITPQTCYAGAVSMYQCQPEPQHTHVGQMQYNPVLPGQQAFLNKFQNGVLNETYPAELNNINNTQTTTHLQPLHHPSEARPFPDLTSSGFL
Summary of the method: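 24 h compound exposure, 37C, HepG2-derived HG2L7.5c1 cells with DRE-responsive luciferase. Readouts: fluorescence viability, then luminescence at room temperature after 30 min.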

[3] = qHTS assay to identify small molecule that activate the aryl hydrocarbon receptor (AhR) signaling pathway - cell viability counter screen (AID 743086); note: nearly all actives have a fitted effect of over 45% in size; note: potency is the fitted concentration of half-maximal effect
Summary of the method: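 Cytotoxicity counter screen: CellTiter-Fluor signal (30 min, 37 C) in 4000 HepG2 cells/well carrying the DRE-luciferase reporter, following 24 h compound exposure at 37 C.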

[4] = qHTS assay to identify small molecule antagonists of the peroxisome proliferator-activated receptor gamma (PPARg) signaling pathway - cell viability counter screen (AID 743194); note: nearly all actives have a fitted effect of over 55% in size; note: potency is the fitted concentration of half-maximal effect
Summary of the method: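 Viability was measured as CellTiter-Glo luminescence in GeneBLAzer PPARg UAS-bla HEK293H cells. These cells had been exposed 17 h at 37 C to compounds together with rosiglitazone at 50 nM final, with the beta-lactamase readout taken in the same wells.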

[5] = qHTS assay for small molecule agonists of the antioxidant response element (ARE) signaling pathway (AID 743202; active = well fitted activation curve with a large enough effect in the signal ratio in the repeat runs, not every such curve was filed as active; the % refers to the signal ratio)
Summary of the method: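 Beta-lactamase reporter activity, read as fluorescence intensity, reflects ARE/Nrf2 pathway induction in HepG2 cells after 16 h compound exposure at 37 C; substrate loading was 2 h at room temperature.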

[6] = qHTS assay for small molecule agonists of the antioxidant response element (ARE) signaling pathway - cell viability counter screen (AID 743203; calls by dose curve; note: nearly all actives have a fitted effect of over 55% in size; note: potency is the fitted concentration of half-maximal effect)
Summary of the method: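 Measured in the same wells as the beta-lactamase ARE reporter, this read-out is CellTiter-Glo luminescence from HepG2 ARE-bla cells given compounds for 16 hrs.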

[7] = qHTS assay for small molecule activators of the heat shock response signaling pathway - cell viability counter screen (AID 743209); note: nearly all actives have a fitted effect of over 50% in size
Summary of the method: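 Same-well multiplex: after 2.5 h room-temperature incubation with LiveBLAzer B/G substrate and fluorescence reading, CellTiter-Glo reagent was added to HSE-bla HeLa cells that had received compound for 5 h at 37 C; luminescence read after 30 min.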

[8] = qHTS assay to identify small molecule agonists of the peroxisome proliferator-activated receptor delta (PPARd) signaling pathway - cell viability counter screen (AID 743211); note: nearly all actives have a fitted effect of over 55% in size; note: potency is the fitted concentration of half-maximal effect
Summary of the method: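 Luminescent ATP viability assay (CellTiter-Glo, 30 min RT) in UAS-bla HEK293H cells carrying the PPAR delta reporter construct, 3000 cells/well, after a 17 h compound treatment at 37 C.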

[9] = qHTS assay to identify small molecule antagonists of the peroxisome proliferator-activated receptor delta (PPARd) signaling pathway - cell viability counter screen (AID 743213); note: nearly all actives have a fitted effect of over 50% in size; note: potency is the fitted concentration of half-maximal effect
Summary of the method: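 Luminescence from CellTiter-Glo, added after the bla read and incubated 30 min at room temperature, gives viability of HEK293H PPARd-bla cells exposed to compounds for 17 h at 37 C with 300 nM L165041.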

[10] = target: Peroxisome proliferator-activated receptor delta (Homo sapiens) (UniProt Q03181); test: qHTS assay to identify small molecule antagonists of the peroxisome proliferator-activated receptor delta (PPARd) signaling pathway (AID 743215; active = well fitted inhibition curve with a large enough effect in the signal ratio in the repeat runs, not every such curve was filed as active; the % refers to the signal ratio;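 note: cells stimulated with agonist L165041 at 300 nM final during compound exposure; series mostly up to about 62 µM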)
Peroxisome proliferator-activated receptor delta (Homo sapiens), sequence (Q03181 whole entry, looked up): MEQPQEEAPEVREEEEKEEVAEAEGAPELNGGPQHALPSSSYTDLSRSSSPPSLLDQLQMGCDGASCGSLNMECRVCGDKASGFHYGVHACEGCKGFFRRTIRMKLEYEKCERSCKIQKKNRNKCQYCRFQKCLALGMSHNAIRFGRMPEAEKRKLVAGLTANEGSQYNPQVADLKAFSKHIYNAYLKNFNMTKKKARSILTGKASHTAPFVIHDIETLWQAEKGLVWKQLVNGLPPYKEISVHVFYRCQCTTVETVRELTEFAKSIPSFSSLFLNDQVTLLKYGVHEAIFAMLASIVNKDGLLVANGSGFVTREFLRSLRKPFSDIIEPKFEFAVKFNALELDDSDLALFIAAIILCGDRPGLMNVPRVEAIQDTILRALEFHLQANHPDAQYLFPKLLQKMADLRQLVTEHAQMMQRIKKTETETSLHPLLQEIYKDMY
Summary of the method: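 Fluorescence from cleaved LiveBLAzer B/G FRET substrate (2 h, room temperature) reports PPARd-driven beta-lactamase in HEK293H UAS-bla cells. Cells had been treated 17 h at 37 C with compound plus 300 nM final L165041.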

[11] = qHTS assay to identify small molecule agonists of the farnesoid-X-receptor (FXR) signaling pathway - cell viability counter screen (AID 743218); note: nearly all actives have a fitted effect of over 45% in size; note: potency is the fitted concentration of half-maximal effect
Summary of the method: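 Readout: CellTiter-Glo luminescence, 30 min RT, multiplexed after the FXR-bla FRET reading. HEK 293T FXR-UAS-bla cells received compound 5 h post-plating and were incubated 16 h at 37 C.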

[12] = qHTS assay to identify small molecule antagonists of the farnesoid-X-receptor (FXR) signaling pathway - cell viability counter screen (AID 743221; active = well fitted cell-killing curve with a large enough effect in the repeat runs, not every such curve was filed as active; note: nearly all actives have a fitted effect of over 50% in size; note: potency is the fitted concentration of half-maximal effect)
Summary of the method: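 In GeneBLAzer FXR-UAS-bla HEK 293T cells stimulated with 50 uM chenodeoxycholic acid (final), compounds acted for 16 h at 37 C. Viability was assessed afterwards by CellTiter-Glo luminescence.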

[13] = target: Vitamin D3 receptor (Homo sapiens) (UniProt P11473); test: qHTS assay to identify small molecule antagonists of the vitamin D receptor (VDR) signaling pathway (AID 743223; active = well fitted inhibition curve with a large enough effect in the signal ratio in the repeat runs, not every such curve was filed as active; the % refers to the signal ratio)
Vitamin D3 receptor (Homo sapiens), sequence (P11473 whole entry, looked up): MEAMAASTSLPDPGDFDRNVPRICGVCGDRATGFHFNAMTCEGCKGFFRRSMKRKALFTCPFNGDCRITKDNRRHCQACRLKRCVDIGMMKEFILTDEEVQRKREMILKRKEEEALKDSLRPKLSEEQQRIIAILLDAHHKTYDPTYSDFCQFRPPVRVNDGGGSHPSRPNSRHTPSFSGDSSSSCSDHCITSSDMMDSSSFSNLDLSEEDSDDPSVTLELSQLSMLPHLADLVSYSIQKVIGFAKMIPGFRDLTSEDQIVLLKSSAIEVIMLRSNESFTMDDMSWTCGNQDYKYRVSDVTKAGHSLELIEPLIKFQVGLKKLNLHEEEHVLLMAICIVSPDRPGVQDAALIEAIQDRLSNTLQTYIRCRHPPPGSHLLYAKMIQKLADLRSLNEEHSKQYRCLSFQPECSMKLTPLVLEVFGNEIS
Summary of the method: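 Agonist 1alpha,25-dihydroxyvitamin D3 (3 nM in well) was added with each compound to VDR-bla cells preincubated 4 h. Cells stood 16 h at 37C, then FRET substrate 2 h at room temperature; fluorescence intensity recorded.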

[14] = target: Bile acid receptor (Homo sapiens) (UniProt Q96RI1); test: qHTS assay to identify small molecule antagonists of the farnesoid-X-receptor (FXR) signaling pathway (AID 743217; active = well fitted inhibition curve with a large enough effect in the signal ratio in the repeat runs, not every such curve was filed as active; the % refers to the signal ratio)
Bile acid receptor (Homo sapiens), sequence (Q96RI1 whole entry, looked up): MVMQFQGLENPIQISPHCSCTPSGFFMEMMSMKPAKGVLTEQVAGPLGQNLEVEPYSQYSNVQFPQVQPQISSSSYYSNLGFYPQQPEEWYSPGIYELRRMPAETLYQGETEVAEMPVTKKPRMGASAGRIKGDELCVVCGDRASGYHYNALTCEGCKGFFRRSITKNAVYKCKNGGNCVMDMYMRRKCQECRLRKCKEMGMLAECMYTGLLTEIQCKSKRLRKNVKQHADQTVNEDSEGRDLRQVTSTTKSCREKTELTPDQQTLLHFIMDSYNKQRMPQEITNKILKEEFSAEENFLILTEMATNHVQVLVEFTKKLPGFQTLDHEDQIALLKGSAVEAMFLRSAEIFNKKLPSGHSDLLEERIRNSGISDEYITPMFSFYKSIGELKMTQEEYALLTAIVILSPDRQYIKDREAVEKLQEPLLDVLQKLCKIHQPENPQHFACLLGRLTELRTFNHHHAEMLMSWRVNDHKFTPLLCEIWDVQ
Summary of the method: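 FRET fluorescence after 2 h room-temperature LiveBLAzer loading gives the readout. Prior step: FXR-bla HEK 293T cells, seeded and incubated 5 h, received test compounds plus 50 uM final CDCA for 16 h at 37 °C.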

[15] = target: Bile acid receptor (Homo sapiens) (UniProt Q96RI1); test: qHTS assay to identify small molecule agonists of the farnesoid-X-receptor (FXR) signaling pathway (AID 743220; active = well fitted activation curve with a large enough effect in the signal ratio in the repeat runs, not every such curve was filed as active; the % refers to the signal ratio)
Summary of the method: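 FXR-UAS-bla HEK 293T cells carrying a UAS-driven beta-lactamase reporter were plated for 5 h at 37C/5% CO2, then exposed to DMSO-dissolved Tox21 10K compounds for 16 h at 37C. A LiveBLAzer B/G FRET substrate was loaded for 2 h at room temperature before fluorescence reading.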

[16] = target: Peroxisome proliferator-activated receptor gamma (Homo sapiens) (UniProt P37231); test: qHTS assay to identify small molecule agonists of the peroxisome proliferator-activated receptor gamma (PPARg) signaling pathway (AID 743094; active = well fitted activation curve with a large enough effect in the signal ratio in the repeat runs, not every such curve was filed as active; the % refers to the signal ratio)
Peroxisome proliferator-activated receptor gamma (Homo sapiens), sequence (P37231 whole entry, looked up): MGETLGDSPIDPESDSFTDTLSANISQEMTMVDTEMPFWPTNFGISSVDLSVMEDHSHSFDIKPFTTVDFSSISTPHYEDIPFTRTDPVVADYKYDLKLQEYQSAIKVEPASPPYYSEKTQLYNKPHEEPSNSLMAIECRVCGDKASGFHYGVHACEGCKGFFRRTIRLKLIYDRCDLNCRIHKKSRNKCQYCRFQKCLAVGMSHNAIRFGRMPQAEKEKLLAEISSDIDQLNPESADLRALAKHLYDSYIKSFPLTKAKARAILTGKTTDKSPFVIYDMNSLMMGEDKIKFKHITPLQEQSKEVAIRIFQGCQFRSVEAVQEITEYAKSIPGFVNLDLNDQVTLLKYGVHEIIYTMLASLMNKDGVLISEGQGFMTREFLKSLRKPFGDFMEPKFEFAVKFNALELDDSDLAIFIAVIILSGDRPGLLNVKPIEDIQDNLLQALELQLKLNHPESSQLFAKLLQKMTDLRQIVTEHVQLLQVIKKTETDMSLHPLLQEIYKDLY
Summary of the method: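 Cell-based bla reporter, HEK293H background, PPARg-driven UAS. Pre-incubation 5 h, 37C, 5% CO2. Compound 17 h, 37C. Substrate 1 h RT; fluorescence.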

[17] = target: Peroxisome proliferator-activated receptor gamma (Homo sapiens) (UniProt P37231); test: qHTS assay to identify small molecule antagonists of the peroxisome proliferator-activated receptor gamma (PPARg) signaling pathway (AID 743191; calls by dose curve; note: series mostly up to about 63 µM; nearly all actives have a fitted effect of over 30% in size)
Summary of the method: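 Beta-lactamase reporter under UAS control in HEK293H PPARg-bla cells; compound treatment 17 h at 37C. Read-out: fluorescence intensity after 1 h room-temperature incubation with LiveBLAzer B/G FRET substrate.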

[18] = target: Vitamin D3 receptor (Homo sapiens) (UniProt P11473); test: qHTS assay to identify small molecule agonists of the vitamin D receptor (VDR) signaling pathway (AID 743222; calls by dose curve)
Summary of the method: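 Following 4 h attachment at 37C, VDR-bla cells (2,000 per well) received DMSO-dissolved compounds or controls. After 16 h incubation, LiveBLAzer B/G FRET substrate was added and fluorescence read 2 h later at room temperature.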

[19] = qHTS assay for small molecule activators of the heat shock response signaling pathway (AID 743210; active = well fitted activation curve with a large enough effect in the signal ratio in the repeat runs, with a control signal flat, not every such curve was filed as active; the % refers to the signal ratio;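 note: HeLa cells with beta-lactamase reporter driven by heat shock elements; series mostly up to about 63 µM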)
Summary of the method: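 Fluorescence from a cleaved B/G FRET substrate (2.5 h, room temp) reports HSE-driven beta-lactamase in HeLa cells treated 5 h at 37 C with DMSO-dissolved compounds.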

Measured: Potency

OC[C@H]1O[C@H](O[C@]2(CCl)O[C@H](CCl)[C@@H](O)[C@@H]2O)[C@H](O)[C@@H](O)[C@H]1Cl
not listed: [14] | [15] | [16] | [17] | [18] | [19]
inactive: all other assays above

CCCC[P+](CCCC)(CCCC)CCCC
not listed: [10] | [16] | [17] | [18] | [19]
inactive: all other assays above

C[C@](N)(Cc1ccc(O)c(O)c1)C(=O)O
not listed: [10] | [14] | [15] | [19]
inactive: all other assays above

Nc1ccc2c(c1)CN1C(=O)c3ccccc3C1=N2
inactive: [4] | [6] | [7] | [19] | [8] | [11] | [15]

COc1ccc2cc(S(=O)(=O)N[C@H](CC(=O)N[C@H](Cc3ccc(CN4[C@H](C)CCC[C@@H]4C)cc3)C(=O)N(C)C(C)C)c3ccc4c(c3)OCO4)ccc2c1
inactive: [2] | [7] | [15]
active: [1] 46 µM | [3] 23 µM | [4] 46.3 µM | [6] 18.3 µM | [8] 14.7 µM | [9] 29.2 µM | [11] 26.1 µM | [12] 52 µM

CN(C)C(=O)Nc1ccc(Cl)c(Cl)c1
not listed: [2] | [13] | [14] | [15] | [18] | [19]
inactive: all other assays above

Nc1ccc([N+](=O)[O-])cc1O
inactive: [6] | [7] | [8]
active: [1] 24.3 µM | [2] 13.7 µM | [3] 38.6 µM
